Bioassay records: PubChem, National Center for Advancing Translational Sciences (NCATS)
Only some compounds are listed: those with a hit (about 2.4% of all), similar ones and a draw of the others.
D2 PAM-1 = positively modulates the human D2 dopamine receptor allosterically | 0.34% of 340,000 active | AID 485347 | potentiation, % at 10 µM | P14416 | HEK293 T-REx D2, calcium flux, EC20 dopamine potentiation;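 active means potentiation over 3 SD above the plate norm, cut at about 30% in these data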; further: 0% is about no effect
Target sequence (P14416 whole entry, looked up): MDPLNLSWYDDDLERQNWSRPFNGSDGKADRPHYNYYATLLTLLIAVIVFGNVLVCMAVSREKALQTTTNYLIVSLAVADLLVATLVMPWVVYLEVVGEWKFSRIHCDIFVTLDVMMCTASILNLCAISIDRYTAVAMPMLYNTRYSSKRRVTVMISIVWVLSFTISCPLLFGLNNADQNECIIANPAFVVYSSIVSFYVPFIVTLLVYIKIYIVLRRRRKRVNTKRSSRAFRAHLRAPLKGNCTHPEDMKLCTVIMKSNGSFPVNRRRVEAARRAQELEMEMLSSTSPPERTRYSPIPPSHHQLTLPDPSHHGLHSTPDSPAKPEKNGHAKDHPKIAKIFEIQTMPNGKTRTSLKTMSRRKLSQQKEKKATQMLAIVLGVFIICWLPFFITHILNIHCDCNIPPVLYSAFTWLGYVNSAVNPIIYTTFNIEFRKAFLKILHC
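Potentiation of an EC20 dopamine calcium response is measured in a force-coupled, tetracycline-inducible Hek293 Trex D2 line. Compound-only kinetic reads over 180 s flag agonists before dopamine addition.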
D2 antag = antagonizes the human D2 dopamine receptor | P14416 | HEK293 TREx D2 cells, calcium flux, dopamine EC80 | inhibition, % at 10 µM | 2% of 340,000 active | AID 485344; in the data active means inhibition above about 30%; inactive means below that, where a call was filed; further: 0% is about no effect
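Overnight-induced (tetracycline, 30 C) HEK293 T-REx cells carrying force-coupled D2 receive a no-wash calcium dye, then compound, then EC80 dopamine at 180 s; signals are read kinetically throughout.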
D2 PAM-2 = positive allosteric modulators of human D2 dopamine receptor | P14416 | DiscoveRx D2 beta-arrestin cells, luminescence, 90 min; 100% = 57 uM dopamine signal | potentiation, % (concentration not given with the values) | 0.23% of 360,000 active | AID 624464; in the data active means potentiation above about 50%; inconclusive means mostly about 30% to 49%
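PathHunter beta-arrestin assay in DiscoveRx D2 cells. Compounds were added with an EC20 of dopamine (50 nM final) for 90 min at 37 deg C. Luminescence was read 1 h after detection reagent, with 57 uM dopamine as the EC100 control.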
D2 ag-1 = agonists of human D2 dopamine receptor | P14416 | HEK293 T-REx D2 cells, calcium flux agonist mode | activation, % at 2 µM | 0.53% of 340,000 active | AID 485358;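 active means activation over 3 SD above normal in the single-dose calcium agonist read, cut at about 30% in these data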; further: 0% is about no effect
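HEK293 Trex D2 cells, tetracycline-induced, o/n 30 C 5% CO2; no-wash Ca dye, RT 30–90 min; 10-cycle baseline, 23 nl cpd added, kinetic Ca read 180 s; agonist hits = positive Ca response.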
D2 ag-2 = human D2 receptor agonism in beta-arrestin assay; activation, % (test concentration not listed); P14416; 0.084% of 360,000 active; AID 624465; DiscoveRx PathHunter D2 beta-arrestin, luminescence, 90 min; 100% = 57 uM dopamine signal; in the data active means activation above about 40%; inconclusive means between about 15% and that limit
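Agonist mode: compounds alone added to overnight-plated D2 PathHunter cells for 90 min at 37 C, with 57 uM final dopamine (EC100) defining full response. Beta-arrestin recruitment detected by chemiluminescent reagent, read after 1 h at ambient temperature.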
D3 ag = D3 receptor agonism confirmed, beta-arrestin readout | shares compounds with D2 ag-1 | DiscoveRx D3 beta-arrestin cells, luminescence, 90 min | Potency, µM (highest dose often 76.9 µM), inactives show top-dose activation, most hits filed as activators | 4% of 2,300 active;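 further: potency means the concentration at half of the fitted maximal effect; 100% = dopamine control response; nearly all actives have a fitted effect of over 70% in size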
D2 ag-3 = counter-screen for D3 agonists: human D2 dopamine receptor agonism. shares compounds with D2 ag-1. DiscoveRx PathHunter D2 beta-arrestin, luminescence, 90 min; response scale: percent relative to full dopamine signal. Potency, µM (series often up to 76.9 µM), for inactives: top-dose activation, usual class: activators. 5.9% of 2,300 active. AID 720507; further: potency means the concentration at half of the fitted maximal effect; % of control where 0% means no effect; nearly all actives have a fitted effect of over 70% in size
The depositor's hits bear a star; ? = inconclusive; nt = not tested or not shown; ! = not confirmed by another sample. Unless noted, the call rests on the fitted dose curve; in most records, active means well fitted activation curve with a large enough effect; inconclusive means small, poorly fitted or top-dose-only effect; inactive means flat fitted curve, though single readings scatter.

SMILES	D2 PAM-1	D2 antag	D2 PAM-2	D2 ag-1	D2 ag-2	D3 ag	D2 ag-3
Cc1cccnc1NC(=O)c1ccc(Cl)c(S(=O)(=O)N2CCCCCC2)c1	-1.3	56.1*	-13.7	0.3	1.4	nt	nt
O=C(Nc1ccccc1O)c1cc(S(=O)(=O)N2CCCC2)ccc1Cl	8.8	nt	nt	-2.1	nt	nt	nt
O=C(c1ccc(F)cc1)n1nc(-c2cccnc2)nc1NCc1ccc(F)cc1	5.0	nt	nt	-0.3	nt	nt	nt
Cc1ccc(NC(=O)c2nc(S(C)(=O)=O)ncc2N(Cc2ccc(C(C)(C)C)cc2)Cc2ccco2)cc1C	nt	nt	nt	3.0	nt	nt	nt
N#Cc1ccc(S(=O)(=O)N2CCC(C(=O)N3CCN(Cc4ccc5c(c4)OCO5)CC3)CC2)cc1	-11.7	42.6*	3.2	34.6*	?	2.1%	?
CC(C)=CC(=O)N1CC[C@@H](N2CCN(c3ccccc3F)CC2)[C@H](O)C1	-15.0	46.3*	6.3	79.8*	43.1*	21.4%	?
NNc1nc(Nc2ccc([N+](=O)[O-])cc2)nc(N2CCCCCC2)n1	5.3	-2.3	-36.3	2.0	-2.2	nt	nt
COc1ccc2[nH]c3c(c2c1)CCn1c-3nc2sc(C(=O)Nc3ccccc3)c(C)c2c1=O	8.6	39.2*	nt	0.4	nt	nt	nt
COc1cc(/C=C/C(O)=C/C(=O)/C=C/c2ccc(O)cc2)ccc1O	-11.6	-11.9	-5.7	48.0*	-4.8	-8.1%	-4.1%
C/C(=N\NC(=O)c1nnn(-c2nonc2N)c1-c1ccc2c(c1)OCO2)c1cccs1	7.5	36.8*	-5.2	32.3*	-1.4	-1.5%	-2.6%
C=CCC1c2cccc(C(=O)O)c2C(=O)N1c1cccc(OC)c1 (configuration not stated)	-0.1	-5.4	-4.2	0.3	-2.6	nt	nt
COc1ccc2c(CNCc3ccc(Cl)cc3)c(C(=O)O)n(Cc3ccccc3C)c2c1	-17.9	nt	nt	0.9	nt	nt	nt
COc1ccccc1C(=O)Nc1nc2ccccc2[nH]1	2.7	-8.7	-6.7	-0.4	-3.9	nt	nt
COc1cccc(NC(=O)NNC(=O)CCc2ccc(O)c(O)c2)c1	-17.3	24.1	-24.4	52.5*	?	7.94µM*	13.5%
O=C(Cn1c(=O)n(Cc2nc(-c3ccccc3)no2)c(=O)c2cc3c(cc21)OCO3)Nc1ccc(Cl)cc1	9.4	nt	nt	1.1	nt	nt	nt
O=C(Nc1nnc(S(=O)(=O)N2CCOCC2)s1)c1ccccc1Cl	-14.2	-2.0	-4.2	52.1*!	2.3	-5.9%	-2.7%
CC1(C)C2CC[C@]1(C)C(=O)N(CCCCN1CCN(c3ccccn3)CC1)C2=O	-20.7	115.7*	?	85.9*	70.4*	?	0.0631µM*
CCc1cccc(CC)c1NC(=O)Cn1nnc2sc(-c3ccccc3)cc2c1=O	1.2	nt	nt	1.0	nt	nt	nt
CC(=O)NC(c1cc(Cl)c2cccnc2c1O)C(C)C (configuration not stated)	-14.2	-6.8	nt	-0.2	nt	nt	nt
Cc1ccc(NC(=O)c2oc3ccc(S(=O)(=O)N4CCC5(CC4)OCCO5)cc3c2C)c(C)c1	nt	nt	nt	-1.2	nt	nt	nt
COc1ccc(C(=O)NCc2cnn(C)c2)cc1OC1CCN(C(C)C)CC1	-2.1	-0.4	-1.9	1.1	2.6	nt	nt
CCc1ccc(NS(=O)(=O)c2c(-c3ccccc3)csc2C(=O)OC)cc1	9.9	nt	nt	-0.7	nt	nt	nt
CC(C)Cc1nn2cc(-c3cccc(Br)c3)nc2s1	18.9	nt	nt	-0.1	nt	nt	nt
Cc1cccn2c(=O)c(C(=O)NCc3ccccc3Cl)c(O)nc12	14.8	nt	nt	nt	nt	nt	nt
CCOC(=O)c1c(C)c(-c2ccccc2)n(CC(=O)NCCc2cccc(C)c2)c1C	nt	nt	nt	-0.1	nt	nt	nt
COc1ccc(C(=O)Nc2cc(-c3cccc(C)c3)nn2-c2ccccc2)cc1	-11.1	nt	nt	0.1	nt	nt	nt
COc1ccccc1CNc1nc2c(S(=O)(=O)c3ccc(C)c(C)c3)nnn2c2ccc(Cl)cc12	2.4	nt	nt	nt	nt	nt	nt
